LmPK inhibitor: LmPK (Leishmania mexicana) enzyme inhibition. purified LmPK, Kinase-Glo ATP luminescence, 1 h. Q27686. Potency, µM (doses to about 57.5 µM), inactives show at the top dose activity change, negative = inhibition, most hits filed as inhibitors. hit rate 0.37% among 290,000; further: potency means the concentration at half of the fitted maximal effect; on the % scale 0 is the no-effect control and ±100 the full control effect
Target sequence (Q27686 whole entry, looked up): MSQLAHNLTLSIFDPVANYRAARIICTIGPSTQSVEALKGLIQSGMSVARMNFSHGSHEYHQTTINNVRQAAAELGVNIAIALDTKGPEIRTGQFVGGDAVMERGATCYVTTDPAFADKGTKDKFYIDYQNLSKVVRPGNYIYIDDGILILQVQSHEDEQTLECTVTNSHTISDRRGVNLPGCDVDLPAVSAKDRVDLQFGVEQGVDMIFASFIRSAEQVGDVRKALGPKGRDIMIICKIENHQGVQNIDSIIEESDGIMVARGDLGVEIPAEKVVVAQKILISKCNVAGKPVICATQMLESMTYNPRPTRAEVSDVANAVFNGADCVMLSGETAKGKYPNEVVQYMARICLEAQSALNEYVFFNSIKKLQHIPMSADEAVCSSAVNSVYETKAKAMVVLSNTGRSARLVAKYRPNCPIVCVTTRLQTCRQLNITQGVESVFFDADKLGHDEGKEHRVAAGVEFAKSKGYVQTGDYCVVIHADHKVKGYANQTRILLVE
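Purified LmPK (0.1 nM) with 0.5 mM PEP and 0.1 mM ADP in imidazole buffer pH 7.2 with MgCl2/KCl, 1 h at room temperature. ATP formed was read by luciferase luminescence and normalized to no-enzyme and uninhibited controls.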
Giardia FBPA inh: Giardia lamblia aldolase inhibition | AID 2451 | Potency, µM (top dose mostly 59.6 µM), without a hit: top-dose activity, negative = inhibition, actives largely listed as inhibitors | A8B2U2 | hit rate 0.71% among 290,000 | purified Giardia FBPA; further: potency means the concentration at half of the fitted maximal effect; on the % scale 0 is the no-effect control and ±100 the full control effect; nearly all actives have a fitted effect of over 55% in size
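40 nM FBPA preincubated 10 min at RT with compound (up to 57.5 uM final), then substrate plus GAPDH/TPI/NAD/arsenate coupling and diaphorase/resazurin added. Fluorescence read after 20 min at RT, 525/598 nm.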
Shiga toxin inh: inhibitors of Shiga toxin in Vero cells; Vero cells, Shiga toxin protein synthesis inhibition reporter; inhibition, % at 38.7 µM; hit rate 9.2% among 290,000; AID 2315; in the data active means inhibition mostly above about 28%, no sharp cut-off; inactive means mostly below about 43%; further: 0% is about no effect
Sm TGR inh: blocks Schistosoma mansoni thioredoxin glutathione reductase; Potency, µM (titrated, usually from 114 µM), without a hit: top-dose activity change, negative = inhibition, most hits filed as inhibitors; purified TGR, DTNB reduction, TNB absorbance 405 nm; Q962Y6; hit rate 3% among 360,000; AID 485364; further: potency means the concentration at half of the fitted maximal effect; on the % scale 0 is the no-effect control and ±100 the full control effect; nearly all actives have a fitted effect of over 60% in size
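TGR 20 nM + NADPH 100 uM (dispensed conc.), cpd preinc 15 min RT; start with NADPH (500 uM addition) then DTNB (15 mM addition). Kinetic TNB absorbance, 405 nm filter. Four-parameter Hill fit across titration.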
Tb PYK inh: blocks Trypanosoma brucei pyruvate kinase. Q57TT1. TbPYK enzyme, Kinase-Glo Plus ATP luminescence, 45 min. Potency, µM (series often up to 76.8 µM), inactives show top-dose activity, negative = inhibition, hits mostly inhibitors. hit rate 0.12% among 410,000. AID 624173; further: potency means the concentration at half of the fitted maximal effect; on the % scale 0 is the no-effect control and ±100 the full control effect; nearly all actives have a fitted effect of over 50% in size
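In this concentration-response screen, enzyme-free wells defined baseline while DMSO plates tracked drift. Each reaction combined TbPYK, substrate, compound and 130 uM ADP for 45 min at room temperature. Kinase-Glo Plus luminescence gave the signal.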
Cycloheximide cs: counter-screen hit for Shiga toxin inhibitors, cycloheximide | cell reporter, cycloheximide protein synthesis inhibition counterscreen | max response, % | hit rate 12% among 300,000; in the data active means max response mostly above about 13%, no sharp cut-off; inactive means mostly below about 14%; further: read at 38.3 µM for the half of the compounds with a filed dose; 0% is about no effect
The depositor's hits bear a star; ? = inconclusive; · = no result shown; + = active, no number; [ ] = remark or other dose. The entries come from a sample that favours hits as a whole. Unless noted, the call rests on the fitted dose curve; in most records, active means well fitted curve in the direction sought with a large enough effect; inconclusive means small, poorly fitted or top-dose-only effect, or another doubt; inactive means no such curve, though single readings can be large; an effect the other way counts as inactive or inconclusive.

SMILES	LmPK inhibitor	Giardia FBPA inh	Shiga toxin inh	Sm TGR inh	Tb PYK inh	Cycloheximide cs
Cn1c(=O)c([N+](=O)[O-])c(Cl)c2ccccc21	-2%	-10%	3	0.45µM*	-17%	-1
CCC1CCCCN1C(=O)CCS(=O)(=O)c1cc2c(cc1C)NC(=O)CO2 (stereo not drawn)	·	·	·	4%	-10%	·
O=C(NN=Cc1ccccc1O)C(O)(c1ccccc1)c1ccccc1	·	·	·	·	-5%	·
Nc1nc2[nH]cc(CCc3ccc(C(=O)N[C@@H](CCC(=O)O)C(=O)O)cc3)c2c(=O)[nH]1	·	·	·	·	0%	·
Cc1ccc(C(=O)NNC(=O)c2ccncc2)cc1[N+](=O)[O-]	·	·	·	9%	0%	·
CC1CCC2C(=O)N3C(CCC(C)C3c3ccc(-c4ccco4)cc3)C(=O)N2C1c1ccc(-c2ccco2)cc1 (stereo not drawn)	·	-1%[12.9 µM]	·	·	·	·
CC(=O)NC1C(=O)N=C(SCC(=O)NC2CCCCC2)NC1=O (stereo not drawn)	-2%	-12%	57*	-14%	4%	22*
Cn1c(N)c(C#N)c2c(c1=S)COC(C)(C)C2	-4%	-12%	-4	-36%	-12%	-6
COc1ccc(C(=O)CCS(=O)(=O)c2ccc(C)cc2)cc1	-1%	13%	-8	1µM*	4%	-4
CCOC(=O)CSc1n[nH]c(-c2ccco2)n1	0%	-26%	-15	-13%	-2%	-7
CCn1cc2nc(SCC(=O)Nc3ccccc3C(F)(F)F)n(Cc3ccc(C)cc3)c(=O)c2n1	·	·	·	-14%	5%	·
COc1ncc2nc(-c3cn(C)c4ccccc34)c(=O)n(CCc3ccccc3)c2n1	·	5%	·	·	·	·
Cc1cc(C(=O)CN2C(=O)c3ccccc3C2=O)c(C)n1C1CC1	1%	-1%	15	-24%	1%	23*
CCSc1ncc(/C=N/Nc2ccc(Cl)cc2)n1C	0%	-16%	112*	4%	-1%	77*
COc1ccc2c(Cl)c(C(=O)NC3CCS(=O)(=O)C3)sc2c1 (stereo not drawn)	0%	1%	36*	0%	1%	20*
CN(C(=O)CSc1nc2ccccc2n1CC(=O)N(C)c1ccc(F)cc1)c1ccccc1	·	·	·	0%	-3%	·
c1ccc(-n2cnc3cc(NCc4cccs4)ccc32)cc1	-2%	-7%	77*	-9%	-13%	88*
O=C(COC(=O)c1ccccc1SCC(=O)NC1CCS(=O)(=O)C1)NC1CCS(=O)(=O)C1 (stereo not drawn)	0%	5%	-6	·	2%	-1
COC(=O)C1=C(C)NC(C)=C(C(=O)OCCCN2CCC(c3ccccc3)(c3ccccc3)CC2)[C@H]1c1cccc([N+](=O)[O-])c1	·	-3%	·	·	·	·
CN(CC1COCCO1)C(=O)c1cc(COc2c(F)cccc2F)on1 (stereo not drawn)	6%	4%	53*	-13%	2%	27*
COc1ccccc1CN(Cc1nc2ccccc2c(=O)[nH]1)C(=O)Nc1ccccc1C	0%	-24%	1	-28%	0%	7
O=C(COc1coc(CN2CCc3ccccc3C2)cc1=O)Nc1cccc([N+](=O)[O-])c1	·	·	·	-2%	6%	·
COc1cccc(NC(=O)c2ccc3snnc3c2)c1	?	-1%	81*	-1%	1%	37*
O=C(CCc1nc2ccccc2c(=O)[nH]1)NNC(=O)COc1ccc(Br)cc1	·	·	·	1%	-9%	·
CCOC(=O)C1CCCN(S(=O)(=O)c2cnc(Cl)c(Br)c2)C1 (stereo not drawn)	-1%	4%	-9	32µM*	0%	18
SMILES	LmPK inhibitor	Giardia FBPA inh	Shiga toxin inh	Sm TGR inh	Tb PYK inh	Cycloheximide cs
COc1ccccc1/C=C/C(=O)/C=C/c1ccccc1O	-1%	-20%	139*	20µM*	-5%	99*
Nc1cc(C(=O)OCC(=O)N2CCCC2)ccc1Cl	-10%	2%	50*	2%	-8%	31*
CC(=O)N(CC(O)CO)c1c(I)c(C(=O)NCCO)c(I)c(C(=O)NCC(O)CO)c1I (stereo not drawn)	·	·	·	·	1%	·
CCc1nonc1NC(=O)c1oc2cc(Br)ccc2c1C	11%	·	19	2%	-1%	15*
NNC(=O)c1cc2ccccc2cc1O	-3%	-18%	10	0%	-16%	7
Cc1ccc(C(=O)NC(=S)N2CCN(C)CC2)cc1	-2%	-22%	88*	-11%	-19%	21*
CCCS(=O)(=O)Nc1cccc(-c2cn3c(n2)SCC3)c1	8%	12%	-3	-11%	-6%	-2
O=C(Nc1ccc(Cl)c(Cl)c1)OCc1cccnc1	2%	2%	42*	-13%	0%	20*
Nc1cnc(-c2ccccc2)nc1Cl	-5%	3%	13*	-12%	1%	16
CC(C)(CNC(=O)c1cccc(S(=O)(=O)NCc2ccccc2)c1)N1CCOCC1	·	·	·	1%	1%	·
Cc1cccc(C(=O)OCN2C(=O)c3ccccc3C2=O)c1[N+](=O)[O-]	-5%	·	-35	5%	-13%	1
COc1ccc(/C=N/N2CCOCC2)cc1Cn1cc([N+](=O)[O-])cn1	3%	4%	30	2%	4%	15*
Cc1cc2nc(-c3cccnc3SCC(=O)NCc3ccco3)[nH]c2cc1C	?	?	42	18µM*	-2%	21*
Cc1ccc(C(=O)C(NC(=O)c2ccco2)Nc2sc3c(c2C(N)=O)CCCC3)cc1 (stereo not drawn)	-3%	-28%	+	28µM*	·	13*
O=C(CSC1CCCCC1)Nc1ccccc1Br	-2%	7%	90*	-5%	-10%	13*
O=C(Nc1ccc2c(c1)OCO2)c1cc(-c2ccc(Cl)cc2)on1	·	·	·	7%	1%	·
Nn1c(SCC(=O)Nc2ccc(F)cc2)nnc1-c1ccccn1	-4%	4%	-10	8%	-1%	-2
NNc1nccc(Nc2ccccc2C(=O)O)n1	-7%	?	-5	4%	-7%	7
O=C(Nc1ccccc1)c1ccccc1N=Cc1cccc(O)c1	1%	4%	7	·	2%	1
O=C(NC1CC1)c1ccc(CSCc2cccc(F)c2)o1	2%	-8%	35	35µM*	-4%	11*
O=S(=O)(c1ccccc1)c1ccc(C(F)(F)F)cn1	0%	2%	6	14µM*	-6%	2
O=C1NC(=O)N(Cc2ccccc2)C(=O)/C1=C\C=C\c1ccco1	19%	-4%	37	10µM*	-11%	30*
COC(=O)NC(CC(C)=O)c1ccccc1 (stereo not drawn)	·	1%[12.9 µM]	·	·	·	·
O=C1C(c2ccccc2)SC(=Nc2ccccc2)N1S(=O)(=O)c1ccccc1 (stereo not drawn)	0%	3%	45	-23%	-24%	30*
CCC1=C2CC[C@H]3C(=O)N(CC(=O)OC)C(=O)[C@H]3[C@H]2[C@@]2(C)C(=NCCc3c[nH]c4ccccc34)OC(=O)N2C1=O	·	-2%	·	·	·	·
Cc1ccc(-c2nnc(SCC(=O)NCCC(C)C)nc2-c2ccc(C)cc2)cc1	·	·	·	-2%	-2%[15.4 µM]	·
CCOCCCNC(=O)C1CCN(Cc2ccc(OCc3ccccc3)c(OC)c2)CC1	2%	?	95	3%	12%	18*
COC(=O)c1ccccc1NC(=O)Nc1cccc(C)n1	-4%	-1%	-8	13%	4%	-1
